Where “and” joins values, the source holds several entries; their conditions need not be identical. Identical values can stand only once. Inconclusive results are not listed. Where a call stands in place of a potency, no number is given. A structure can be active in one record and inactive in another. Calls of active or inactive are those of the source. Unless noted, the call rests on the fitted dose curve.
Columns and labels:
[1] = Nuclear factor erythroid 2-related factor 2/antioxidant responsive element (Nrf2/ARE) small molecule agonists: qHTS cell viability counter screen in human keratinocytes (AID 1919968; active means well fitted curve in the direction sought with a large enough effect in the repeat runs; an effect the other way counts as inactive or inconclusive; further: nearly all actives have a fitted effect of over 55% in size; further: potency means the concentration at half of the fitted maximal effect)
In short: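 After a 5 h attachment period, ARE-reporter keratinocytes were dosed with compounds in DMSO and then cultured 23 h at 37 C. Cell viability came from CellTiter-Fluor signal read after a further 1 h.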

[2] = Nuclear factor erythroid 2-related factor 2/antioxidant responsive element (Nrf2/ARE) small molecule agonists: luciferase reporter gene qHTS assay in human keratinocytes (AID 1919969); further: nearly all actives have a fitted effect of over 35% in size; further: potency means the concentration at half of the fitted maximal effect
[3] = molecular target: Gonadotropin-releasing hormone receptor (Homo sapiens) (UniProt P30968); assay: Human gonadotropin-releasing hormone receptor (GnRHR) small molecule agonists, calcium flux assay in GnRHR-HEK293 cells (AID 1920063); further: nearly all actives have a fitted effect of over 35% in size
Chain of Gonadotropin-releasing hormone receptor (Homo sapiens) (P30968 whole entry, looked up): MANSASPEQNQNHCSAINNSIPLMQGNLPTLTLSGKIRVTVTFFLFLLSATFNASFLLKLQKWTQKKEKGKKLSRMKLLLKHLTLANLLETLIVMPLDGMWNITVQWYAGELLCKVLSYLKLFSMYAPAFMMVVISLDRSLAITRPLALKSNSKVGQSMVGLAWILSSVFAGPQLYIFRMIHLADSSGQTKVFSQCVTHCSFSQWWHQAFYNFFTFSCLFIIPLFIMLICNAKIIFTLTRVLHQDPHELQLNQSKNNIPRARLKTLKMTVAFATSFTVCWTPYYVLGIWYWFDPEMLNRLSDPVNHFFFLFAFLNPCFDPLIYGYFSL
In short: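 We seeded human GnRHR-expressing HEK293 cells for 18 hours, loaded them with calcium dye for an hour at 37 C, added test compounds, and recorded fluorescence intensity kinetically for three minutes.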

[4] = molecular target: KiSS-1 receptor (Homo sapiens) (UniProt Q969F8); assay: Human kisspeptin (KISS1R) small molecule agonists, calcium flux assay in KISS1R-HEK293 cells (AID 1920064; active means well fitted curve in the direction sought with a large enough effect in the repeat runs; an effect the other way counts as inactive or inconclusive)
Chain of KiSS-1 receptor (Homo sapiens) (Q969F8 whole entry, looked up): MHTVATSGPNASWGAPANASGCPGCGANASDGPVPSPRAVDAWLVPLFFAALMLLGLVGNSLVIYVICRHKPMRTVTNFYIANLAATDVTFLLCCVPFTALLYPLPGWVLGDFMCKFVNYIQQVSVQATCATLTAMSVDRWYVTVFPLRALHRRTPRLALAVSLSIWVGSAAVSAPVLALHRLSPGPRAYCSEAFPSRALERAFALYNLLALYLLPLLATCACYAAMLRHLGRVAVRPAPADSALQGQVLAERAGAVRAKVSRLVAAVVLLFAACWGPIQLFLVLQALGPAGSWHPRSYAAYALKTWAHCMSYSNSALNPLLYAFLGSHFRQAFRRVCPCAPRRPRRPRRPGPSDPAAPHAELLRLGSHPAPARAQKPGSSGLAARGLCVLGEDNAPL
In short: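 Kinetic calcium assay, 1 s sampling over 3 min at Ex/Em 480/540, in HEK293 cells engineered with human KISS1R; compounds delivered in DMSO after 1 h dye loading.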

[5] = G protein-coupled receptor (GPCR) small molecule agonists, calcium flux assay: HEK293 wild type cell line counter screen (AID 1920065)
In short: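 Calcium-sensitive dye, loaded 1 h at 37 C into cells cultured 18 h, reports compound-evoked calcium release as fluorescence (Ex/Em 480/540), measured over 3 min. Agonist mode; 15-point titrations, triplicate.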

[6] = p53 small molecule agonists, cell-based qHTS assay with human liver microsomes (AID 1963577);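 further: p53 response element beta-lactamase reporter cells with liver microsomes plus NADPH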
In short: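 Steps: plate p53RE-bla cells, incubate 5 h at 37 C; add compound in DMSO; add microsomes (0.5 mg/mL final) and NADPH (0.5 mg/mL final); incubate 16 h at 37 C; add LiveBLAzer, 2 h RT; read fluorescence.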

[7] = p53 small molecule agonists, cell-based qHTS assay with rat liver microsomes (AID 1963578)
In short: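 Metabolic activation is supplied by rat liver microsomes with NADPH (each 0.5 mg/mL final). p53RE-bla cells incubate with compound 16 h at 37 C; reporter activity is measured by LiveBLAzer fluorescence.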

[8] = p53 small molecule agonists, cell-based qHTS assay with human liver microsomes: qHTS cell viability counter screen (AID 1963579); further: nearly all actives have a fitted effect of over 45% in size
In short: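 After the 460/530 nm beta-lactamase read, CellTiter-Glo was added to the same wells and luminescence measured after 30 min at room temperature, giving viability of p53RE-bla cells treated 16 h with compounds plus microsomes and NADPH.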

[9] = p53 small molecule agonists, cell-based qHTS assay with rat liver microsomes: qHTS cell viability counter screen (AID 1963580); further: nearly all actives have a fitted effect of over 45% in size
In short: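 p53RE-bla HCT-116 cells were exposed 16 h at 37 C to compounds with rat liver microsomes (0.5 mg/mL) and NADPH (0.5 mg/mL). Viability was measured in the same wells as ATP content by CellTiter-Glo luminescence.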

[10] = p53 small molecule agonists, cell-based qHTS assay: qHTS cell viability counter screen (AID 1963581); further: nearly all actives have a fitted effect of over 45% in size
In short: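 Following 5 h attachment, HCT-116 p53RE-bla cells took up compound for 16 h at 37 C; the reporter was read with B/G FRET substrate (2 h RT), and viability then via CellTiter-Glo ATP luminescence.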

[11] = p53 small molecule agonists, cell-based qHTS assay (AID 1963582; active means well fitted activation curve with a large enough effect in the signal ratio in the repeat runs, not every such curve was filed as active; the % refers to the signal ratio)
In short: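 In this cell-based concentration-response screen, a p53 response element drives beta-lactamase; cells received DMSO-borne compounds after 5 h culture and were incubated a further 16 h before FRET substrate development.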

[12] = molecular target: 5-hydroxytryptamine receptor 2A (Homo sapiens) (UniProt P28223); assay: 5-hydroxytryptamine receptor 2A (HTR2A) small molecule antagonists, cell-based qHTS assay (AID 1963586); further: nearly all actives have a fitted effect of over 45% in size
Chain of 5-hydroxytryptamine receptor 2A (Homo sapiens) (P28223 whole entry, looked up): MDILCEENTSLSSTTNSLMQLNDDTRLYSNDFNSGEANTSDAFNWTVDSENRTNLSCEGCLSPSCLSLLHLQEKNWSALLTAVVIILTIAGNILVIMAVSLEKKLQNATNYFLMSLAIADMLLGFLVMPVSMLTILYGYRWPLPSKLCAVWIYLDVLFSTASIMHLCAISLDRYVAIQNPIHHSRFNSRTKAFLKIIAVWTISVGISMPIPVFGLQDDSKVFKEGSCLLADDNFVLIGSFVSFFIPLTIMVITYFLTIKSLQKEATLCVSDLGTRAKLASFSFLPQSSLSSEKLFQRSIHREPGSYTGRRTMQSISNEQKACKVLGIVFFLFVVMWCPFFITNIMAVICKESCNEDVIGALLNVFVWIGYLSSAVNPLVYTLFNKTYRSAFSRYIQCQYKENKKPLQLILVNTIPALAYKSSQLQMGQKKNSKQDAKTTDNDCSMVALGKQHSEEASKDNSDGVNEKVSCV
In short: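 Antagonist-mode intracellular calcium assay: DOI (4 nM) added after 5 min compound pre-incubation at room temperature to dye-loaded HTR2A-CHO cells. Fluorescence followed for 3 min, sampled every second.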

[13] = molecular target: 5-hydroxytryptamine receptor 2A (Homo sapiens) (UniProt P28223); assay: 5-hydroxytryptamine receptor 2A (HTR2A) small molecule agonists, cell-based qHTS assay (AID 1963587); further: nearly all actives have a fitted effect of over 30% in size
In short: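 CHO cells stably expressing human HTR2A, plated 18 h, loaded with calcium dye 1 h at 37 C. Agonist mode: compounds added and intracellular calcium fluorescence recorded kinetically for 2 min at 1 sec intervals.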

[14] = molecular target: Muscarinic acetylcholine receptor M1 (Homo sapiens) (UniProt P11229); assay: Cholinergic receptor muscarinic 1 (CHRM1) small molecule antagonists, cell-based qHTS assay (AID 1963588); further: nearly all actives have a fitted effect of over 40% in size; further: potency means the concentration at half of the fitted maximal effect
Chain of Muscarinic acetylcholine receptor M1 (Homo sapiens) (P11229 whole entry, looked up): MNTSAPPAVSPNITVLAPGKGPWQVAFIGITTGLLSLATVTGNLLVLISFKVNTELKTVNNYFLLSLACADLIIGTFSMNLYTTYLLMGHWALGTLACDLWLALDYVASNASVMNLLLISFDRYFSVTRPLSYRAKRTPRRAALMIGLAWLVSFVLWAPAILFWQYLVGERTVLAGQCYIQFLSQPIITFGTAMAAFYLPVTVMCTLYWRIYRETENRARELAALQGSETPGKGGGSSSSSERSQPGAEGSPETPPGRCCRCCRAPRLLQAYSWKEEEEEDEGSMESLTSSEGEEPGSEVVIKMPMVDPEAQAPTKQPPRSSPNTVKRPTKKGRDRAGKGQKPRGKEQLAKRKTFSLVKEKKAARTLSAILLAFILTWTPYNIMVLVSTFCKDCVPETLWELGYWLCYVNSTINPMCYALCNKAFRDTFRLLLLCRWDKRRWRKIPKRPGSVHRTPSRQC
In short: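 CHRM1-CHO calcium-flux assay, antagonist mode. Cells were seeded 18 h, dye-loaded 1 h at 37 C and given compound for 5 min at RT, then acetylcholine was added at 50nM. FDSS fluorescence was read 3 min; 15 concentrations, three runs.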

[15] = molecular target: Muscarinic acetylcholine receptor M1 (Homo sapiens) (UniProt P11229); assay: Cholinergic receptor muscarinic 1 (CHRM1) small molecule agonists, cell-based qHTS assay (AID 1963589); further: nearly all actives have a fitted effect of over 35% in size
In short: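 Measures agonist-induced intracellular calcium rise. Stable human CHRM1 CHO line, 1 h dye load at 37 C, compounds from DMSO, kinetic fluorescence read.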

[16] = cAMP Responsive Elements (CRE) small molecule agonists, cell-based qHTS assay (AID 1963590)
In short: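 A CRE-responsive beta-lactamase reporter in HEK 293T cells was used. Treatment ran 3 h at 37 C; detection used LiveBLAzer B/G FRET substrate for 2 h at room temperature.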

[17] = cAMP Responsive Elements (CRE) small molecule antagonists, cell-based qHTS assay (AID 1963591; active means well fitted inhibition curve with a large enough effect in the signal ratio in the repeat runs, not every such curve was filed as active; the % refers to the signal ratio)
In short: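 HEK293T cells carrying a CRE-driven beta-lactamase reporter receive compound and NKH477 (0.25 uM final) for 3 h. Fluorescence from LiveBLAzer B/G FRET substrate is read after 2 h at room temperature.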

[18] = molecular target: Beta-2 adrenergic receptor (Homo sapiens) (UniProt P07550); assay: Adrenergic beta2 receptor (ADRB2) small molecule antagonists, cell-based qHTS assay (AID 1963592); further: series mostly up to about 92 µM; nearly all actives have a fitted effect of over 50% in size
Chain of Beta-2 adrenergic receptor (Homo sapiens) (P07550 whole entry, looked up): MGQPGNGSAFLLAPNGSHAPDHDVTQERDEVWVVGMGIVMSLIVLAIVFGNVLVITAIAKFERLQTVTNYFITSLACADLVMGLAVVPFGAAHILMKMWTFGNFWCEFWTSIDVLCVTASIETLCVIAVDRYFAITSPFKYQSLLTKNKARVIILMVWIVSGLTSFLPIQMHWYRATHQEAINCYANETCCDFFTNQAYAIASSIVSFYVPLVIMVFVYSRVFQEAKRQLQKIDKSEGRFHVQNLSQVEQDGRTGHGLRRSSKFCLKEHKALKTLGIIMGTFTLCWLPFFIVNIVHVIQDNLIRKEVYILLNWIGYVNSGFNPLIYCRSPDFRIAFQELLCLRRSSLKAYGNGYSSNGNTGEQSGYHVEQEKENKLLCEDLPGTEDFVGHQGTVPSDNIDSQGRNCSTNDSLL
In short: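 Cells (CHO, stable ADRB2 overexpression) incubated 18-20hr at 37C; compounds added from DMSO; agonist mix (1nM isoproterenol, 100uM IBMX, 25uM Ro-20-1724) added; 0.5hr RT; d2-cAMP and anti-cAMP-cryptate added; 1hr RT; 665/615 nm read.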

[19] = molecular target: D(2) dopamine receptor (Homo sapiens) (UniProt P14416); assay: Dopamine D2 receptor (DRD2) small molecule agonists, cell-based qHTS assay (AID 1963594); further: nearly all actives have a fitted effect of over 35% in size
Chain of D(2) dopamine receptor (Homo sapiens) (P14416 whole entry, looked up): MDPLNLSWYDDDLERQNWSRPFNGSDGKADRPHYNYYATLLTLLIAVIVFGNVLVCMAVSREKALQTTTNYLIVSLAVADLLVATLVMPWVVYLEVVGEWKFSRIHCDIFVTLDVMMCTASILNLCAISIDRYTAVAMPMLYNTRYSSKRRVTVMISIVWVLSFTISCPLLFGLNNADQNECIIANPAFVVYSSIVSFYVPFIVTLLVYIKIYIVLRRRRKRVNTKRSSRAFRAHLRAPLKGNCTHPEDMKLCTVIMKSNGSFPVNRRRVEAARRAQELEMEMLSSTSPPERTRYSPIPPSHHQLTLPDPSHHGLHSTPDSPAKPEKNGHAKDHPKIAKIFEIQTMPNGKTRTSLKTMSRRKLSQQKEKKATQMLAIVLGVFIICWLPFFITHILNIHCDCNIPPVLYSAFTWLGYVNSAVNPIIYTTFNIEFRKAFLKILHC
In short: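 HEK293 cells stably expressing human DRD2, pre-treated with PDE inhibitor Ro20-1724 (0.1 mM final) and compound 10 min at room temperature, then stimulated with NKH477 (200nM […]) for 30 min. cAMP read by HTRF (665/620 nm).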

[20] = molecular target: D(2) dopamine receptor (Homo sapiens) (UniProt P14416); assay: Dopamine D2 receptor (DRD2) small molecule antagonists, cell-based qHTS assay (AID 1963595; active means well fitted inhibition curve with a large enough effect in the signal ratio in the repeat runs, with a control signal flat; the % refers to the signal ratio)
In short: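 Readout: HTRF cAMP, cAMP-d2 competing with cellular cAMP for anti-cAMP cryptate, read after 1 h. Cells: DRD2-HEK293. Conditions: 0.1 mM Ro20-1724, 12 nM quinpirole, 200 nM NKH477, 30 min RT.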

| SMILES | Potency [1] | Potency [2] | Potency [3] | Potency [4] | Potency [5] | Potency [6] | Potency [7] | Potency [8] | Potency [9] | Potency [10] | Potency [11] | Potency [12] | Potency [13] | Potency [14] | Potency [15] | Potency [16] | Potency [17] | Potency [18] | Potency [19] | Potency [20] |
| --- | --- | --- | --- | --- | --- | --- | --- | --- | --- | --- | --- | --- | --- | --- | --- | --- | --- | --- | --- | --- |
| O=c1[nH]c(=O)[nH]c(=O)[nH]1 | inactive | inactive | inactive | inactive | inactive | inactive | inactive | inactive | inactive | inactive | inactive | inactive | inactive | inactive | inactive | inactive | inactive | inactive | inactive | inactive |
| CCCC(C)(COC(N)=O)COC(N)=O | inactive | inactive | inactive | inactive | inactive | inactive | inactive | inactive | inactive | inactive | inactive | inactive | inactive | 0.0199 µM (active) | inactive | inactive | inactive | inactive | inactive | inactive |
| CC(C)NC(C)C | inactive | inactive | inactive | inactive | inactive | inactive | inactive | inactive | inactive | inactive | inactive | inactive | inactive | inactive | inactive | inactive | inactive | inactive | inactive | inactive |
| O=[N+]([O-])c1ccc([As](=O)(O)O)cc1 | inactive | inactive | inactive | inactive | inactive | inactive | inactive | inactive | inactive | inactive | inactive | inactive | inactive | inactive | inactive | inactive | inactive | inactive | inactive | inactive |
| Cc1ccccc1[N+](=O)[O-] | inactive | inactive | inactive | inactive | inactive | inactive | inactive | inactive | inactive | inactive | inactive | inactive | inactive | inactive | inactive | inactive | inactive | inactive | inactive | inactive |
| Nc1ncc([N+](=O)[O-])s1 | inactive | inactive | inactive | inactive | inactive | inactive | inactive | inactive | inactive | inactive | inactive | inactive | inactive | inactive | inactive | inactive | inactive | inactive | inactive | inactive |
| C=CCOCC1CO1 (stereo not drawn) | inactive | inactive | inactive | inactive | inactive | inactive | inactive | inactive | inactive | inactive | inactive | inactive | inactive | inactive | inactive | inactive | inactive | inactive |  | inactive |
| O=S(=O)(O)C(F)(F)C(F)(F)C(F)(F)C(F)(F)C(F)(F)C(F)(F)C(F)(F)C(F)(F)F | inactive and 61.1 µM (active) | inactive and 61.1 µM (active) | inactive | inactive | inactive | inactive | inactive | inactive | inactive | inactive | inactive | inactive | inactive | inactive | inactive | inactive | inactive | inactive | inactive |  |
| Cc1cccc(N)c1C | inactive | inactive | inactive | inactive | inactive | inactive | inactive | inactive | inactive | inactive | inactive | inactive | inactive | inactive | inactive | inactive | inactive | inactive | inactive | inactive |
| O=[N+]([O-])c1ccccc1-c1ccccc1 | inactive | inactive | inactive | inactive | inactive | inactive | inactive | inactive | inactive | inactive | inactive | inactive | inactive | inactive | inactive | inactive | inactive | inactive | inactive | inactive |
| Cc1cccc(C)c1N | inactive | inactive | inactive | inactive | inactive | inactive | inactive | inactive | inactive | inactive | inactive | inactive | inactive | inactive | inactive | inactive | inactive | inactive | inactive | inactive |
| Nc1c(Br)cc([N+](=O)[O-])cc1[N+](=O)[O-] | inactive | inactive | inactive | inactive | inactive | inactive | inactive | inactive | inactive | inactive | inactive | inactive | inactive | inactive | inactive | inactive | inactive | inactive | inactive | inactive |
| [O]=[Cr][O][Cr]=[O] | inactive | inactive | inactive | inactive | inactive | inactive | inactive | inactive | inactive | inactive | inactive | inactive | inactive | inactive | inactive | inactive | inactive | inactive | inactive | inactive |
| CC(COc1ccc(Oc2ccccc2)cc1)Oc1ccccn1 (stereo not drawn) | inactive | 17.2 µM (active) | inactive | inactive | inactive | inactive | inactive | inactive | inactive | inactive | inactive | inactive | inactive | inactive | inactive | inactive | inactive | inactive | inactive | inactive |
| CCCBr | inactive | inactive | inactive | inactive | inactive | inactive | inactive | inactive | inactive | inactive | inactive | inactive | inactive | inactive | inactive | inactive | inactive | inactive | inactive | inactive |
